# Source: PubChem BioAssay (NCATS)
# Records with an inconclusive call do not appear. Where a call stands in place of a potency, no number is given. Calls of active or inactive are those of the source. Unless noted, calls follow the shape of the dose curve; as a rule, active = well fitted curve in the direction sought with a large enough effect; inconclusive = small, poorly fitted or top-dose-only effect, or another doubt; inactive = no such curve, though single readings can be large; an effect the other way counts as inactive or inconclusive.
# Experiments:
# [1] = qHTS for Activators of Parkin Expression: LOPAC Validation Assay (FLuc Reporter) (AID 720573)
# Summary of the method: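 Readout is FLuc luminescence from neuronal reporter cells (Parkin promoter, FLuc plus NLuc) after 24 h compound exposure in dose response. Values normalized to neutral DMSO and positive-control compounds.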
# [2] = molecular target: T1, Hexokinase-4 (Homo sapiens) + Glucokinase regulatory protein (Homo sapiens) (UniProt P35557+Q14397); experiment: qHTS assay for inhibitors of recombinant human GCK-GKRP interaction: Diaphorase-coupled assay (AID 743205)
# Summary of the method: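 Signal derives from resorufin generated by diaphorase, linked to GCK turnover of glucose (5 mM) and ATP (0.4 mM). Enzyme complex was added after a 20-minute compound preincubation and monitored for 30 minutes.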
# [3] = molecular target: T1, Hexokinase-4 (Homo sapiens) + Glucokinase regulatory protein (Homo sapiens); experiment: qHTS assay for inhibitors of recombinant human GCK-GKRP interaction: ADP-Glo assay (AID 743206)
# Summary of the method: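 GST-GCK and FLAG-GKRP (15 nM each in the dispensed mix, with 2 uM S6P) react with 0.4 mM ATP and 5 mM glucose (final) in Hepes pH 7.6 for 60 min at room temperature. ADP is measured by ADP-Glo luminescence.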
# [4] = molecular target: T1, Hexokinase-4 (Homo sapiens) + Glucokinase regulatory protein (Homo sapiens); experiment: qHTS assay for inhibitors of recombinant human GCK-GKRP interaction: HTRF assay (AID 743207)
# Summary of the method: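 Titration screening format: recombinant GST-GCK and FLAG-GKRP at 5 nM, S6P at 2 uM, labelled anti-tag antibodies, 60 min at RT, dual-wavelength HTRF readout.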
# [5] = qHTS Assay for Identifying Gametocytocidal Compounds (AID 743244);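 also: actives lower the fluorescent signal which means gametocytes are killed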; settings: P. falciparum 3D7 stage III-V gametocytes, alamarBlue, 72 h; max response: stronger effect = lower value
# Summary of the method: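 P. falciparum 3D7 stage III–V gametocytes (20,000 cells/well) were exposed to compounds for 72 h at 37 °C, 5% CO2. AlamarBlue was then added for 24 h; decreased resorufin fluorescence (Ex 525/Em 598 nm) indicated loss of viability.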
# [6] = Natriuretic polypeptide receptor (hNpr1) antagonism - Pilot counterscreen GloSensor control cell line (AID 1347045; calls by dose curve)
# Summary of the method: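 Luminescence was read before and 20 min after adding 50 uM SNP, which stimulates soluble guanylyl cyclase. The HEK293 cells expressing the GloSensor cGMP sensor had been preloaded with 2% reagent for 2 h and treated with compound.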
# [7] = molecular target: Atrial natriuretic peptide receptor 1 (Homo sapiens) (UniProt P16066); experiment: Natriuretic polypeptide receptor (hNpr1) antagonism - Pilot screen (AID 1347049; calls by dose curve;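 also: agonist-evoked cGMP luminescence read 20 min after hNppA addition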)
# Summary of the method: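 Readout is cGMP-driven firefly luciferase luminescence in HEK293 cells carrying hNpr1 and a PDE5-domain GloSensor, read before and 20 min after 0.1 nM hNppA stimulation. Cells had 2% substrate reagent for 2 h and test compound for 30 min.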
# [8] = molecular target: Atrial natriuretic peptide receptor 2 (Homo sapiens) (UniProt P20594); experiment: Natriuretic polypeptide receptor (hNpr2) antagonism - Pilot subtype selectivity assay (AID 1347050; calls by dose curve)
# Summary of the method: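 Pilot selectivity screen against hNpr2: HEK293 cGMP-sensor cells are treated with LOPAC1280 compounds, then with hNppC peptide at 1 nM final. The cGMP-driven luminescence change over 20 min at room temperature is the read-out.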
# [9] = NS1 protein of Zika virus - qHTS assay to identify small molecule inhibitors in human HEK 293 cells (AID 1347053); also: nearly all actives have a fitted effect of over 55% in size
# Summary of the method: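 HEK 293 cells, seeded 20 h at 37 C, were pretreated with compound 1 h, then infected with ZIKV MR766 (MOI = 0.5) for 24 h. NS1 was read by TR-FRET with two anti-NS1 antibodies, normalized to uninfected and infected wells.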
# [10] = molecular target: T2, Tyrosine-protein phosphatase non-receptor type substrate 1 (Homo sapiens) + Leukocyte surface antigen CD47 (Homo sapiens) (UniProt P78324+Q08722); experiment: CD47-SIRPalpha protein protein interaction - LANCE assay qHTS validation (AID 1347057; active = well fitted curve in the direction sought with a large enough effect in the signal ratio, with a control signal flat, not every such curve was filed as active; the % refers to the signal ratio)
# Summary of the method: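 First, His-tagged CD47 and Eu-labelled anti-His antibody met the compound for 30 min; next, site-specifically biotinylated SIRPalpha was added for 30 min; finally streptavidin-APC was added before reading the TR-FRET ratio.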
# [11] = molecular target: T2, Tyrosine-protein phosphatase non-receptor type substrate 1 (Homo sapiens) + Leukocyte surface antigen CD47 (Homo sapiens); experiment: CD47-SIRPalpha protein protein interaction - HTRF assay qHTS validation (AID 1347058; active = well fitted curve in the direction sought with a large enough effect in the signal ratio, not every such curve was filed as active; the % refers to the signal ratio;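 also: recombinant soluble extracellular CD47 with His tag and biotinylated SIRPalpha domains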)
# Summary of the method: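 TR-FRET read (Ch1/Ch2 ratio) of soluble extracellular CD47 and Avi-biotinylated SIRPalpha domains in PBS pH 7.4 with 0.05% IGEPAL; 7-point compound titration. Sequential 30 min room-temperature steps; non-biotinylated SIRPalpha as control inhibitor.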
# [12] = molecular target: T2, Tyrosine-protein phosphatase non-receptor type substrate 1 (Homo sapiens) + Leukocyte surface antigen CD47 (Homo sapiens); experiment: CD47-SIRPalpha protein protein interaction - Alpha assay qHTS validation (AID 1347059);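 also: bead proximity luminescence from CD47 binding SIRPalpha after compound preincubation with SIRPalpha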
# Summary of the method: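 Binding is measured by AlphaScreen proximity: Ni-NTA acceptor beads capture His-CD47, streptavidin donor beads capture biotin-SIRPalpha. Each of three additions (SIRPalpha with compound, CD47, beads) incubates 30 min at room temperature protected from light.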
# [13] = molecular target: Parathyroid hormone/parathyroid hormone-related peptide receptor (Homo sapiens) (UniProt Q03431); experiment: qHTS for PTHR1 Agonists: Optimization Screen against the NCGC LOPAC library (AID 1347079);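 also: GloSensor cAMP luminescence in HEK-293 GP2 cells expressing human PTHR1 with IBMX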
# Summary of the method: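 Agonist readout: GloSensor cAMP luminescence, read after 15 min at room temperature. HEK-293-derived GP2 line carries PTHR1; compounds tested as a titration for 1 hr at 37C in presence of IBMX. M-PTH (1-15) served as control.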
# [14] = test system: Zika virus NS2B-NS3 protease (unlinked); experiment: Optimization of GU AMC qHTS for Zika virus inhibitors: Unlinked NS2B-NS3 protease assay (AID 1347151); also: nearly all actives have a fitted effect of over 80% in size
# Summary of the method: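 In this qHTS, compounds acted on 25 nM unlinked Zika NS2B–NS3 in pH 8.0 Tris/Tween buffer. Cleavage of an AMC peptide ran 15 min at room temperature, to about 20% conversion.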
# [15] = test system: Zika virus NS2B-NS3 protease; experiment: Primary screen GU AMC qHTS for Zika virus inhibitors (AID 1347154); also: nearly all actives have a fitted effect of over 70% in size
# Summary of the method: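 Fluorogenic AMC-substrate cleavage by noncovalent NS2B-NS3 protease complex (25 nM, pH 8.0 Tris buffer with Tween 20) followed for 15 minutes at room temperature (~20% conversion). Percent inhibition from ex340/em450 signal change, fitted by 4-parameter Hill equation.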
# [16] = molecular target: Lysine-specific demethylase 5B (Homo sapiens) (UniProt Q9UGL1); experiment: Optimization screen for KDM5B Histone Demethylases FDH coupled qHTS against the LOPAC library (AID 1347166)
# Summary of the method: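 KDM5BDeltaAP (200nM final) preincubated 10 min with compound, then 12.5uM H3K4Me3, 25uM a-ketoglutarate, ascorbate, Fe(II), NAD+ and FDH added; 50mM HEPES pH 7.5, 0.01% Tween-20. NADH fluorescence (340/450 nm) change over 30 min, room temperature.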
# [17] = qHTS to identify inhibitors of the type 1 interferon - major histocompatibility complex class I in skeletal muscle: primary screen against the NCATS LOPAC collection (AID 1347405);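 also: lytic HiBiT luminescence reporting HLA-B protein level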
# Summary of the method: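 Luminescence from HiBiT fused to endogenous HLA-B in CRISPR-engineered human myoblasts served as the read-out. Cells received 4.0 ng/ml IFN-beta plus compound (seven concentrations, 1:4.3 steps, highest 46 uM final) for 24 hrs before lytic detection.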
# [18] = qHTS for inhibitors of adenylyl cyclases using a fission yeast platform: a pilot screen against the NCATS LOPAC library (AID 1347410)
# Summary of the method: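 Inhibition of GNAS-stimulated AC9 activity in S. pombe was inferred from derepression of a PKA-repressed fbp1-GFP reporter, measured as cytometric fluorescence after 18 h at 30C with compounds at up to 57 µM.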
# [19] = Validation qHTS assay for inhibitors of Activation Induced Cytidine Deaminase (AID): UDG Counterscreen signal (AID 1347427)
# Summary of the method: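 Counterscreen read of UDG activity (2 U/mL, 4/3x) in the FRET deamination format with AID (1 uM, 4/3x), DJC20/DJC23 substrates (250 nM, 4x), 4 h at room temperature. NaOH stop, fluorescence at 560 ex/665 em.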
# [20] = molecular target: Single-stranded DNA cytosine deaminase (Homo sapiens) (UniProt Q9GZX7); experiment: Validation qHTS assay for inhibitors of Activation Induced Cytidine Deaminase (AID): AID signal (AID 1347429)
# Summary of the method: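 Fluorescence at 540 nm excitation and 590 nm emission reports ssDNA cytosine deamination by AID, with UDG in the same well. Compound-treated reactions ran 4 hr at room temperature with DJC20/DJC23 substrate, followed by 30 min NaOH treatment.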
# [21] = Primary qHTS for inhibitors of La Crosse Virus (LACV) - induced cell death in SH-SY5Y cells (AID 1508616);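 also: top concentration of the series differs between compounds; higher means more rescue of cells from virus-induced death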
# Summary of the method: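 Protection against LACV-induced cell death is scored in SH-SY5Y cells exposed to compounds and virus (0.01 MOI) for 6 days. Data normalized to virus-infected DMSO wells and virus-free DMSO wells.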
# [22] = molecular target: Calcium and integrin-binding protein 1 (Homo sapiens) (UniProt Q99828); experiment: Validation qHTS for Identification of Calcium Integrin Binding protein 1 (CIB1) Competitor (AID 1508618)
# Summary of the method: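 CIB1-GST (1 uM final) in 5 mM HEPES pH 7.4, 125 mM NaCl, 5 mM CaCl2, 0.01% Tween20 was preincubated 15 min at room temperature with compound (up to 114 uM), then FITC-alphaIIb peptide (100 nM) added for 15 min; fluorescence polarization read.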
# [23] = Primary qHTS for small molecule stabilizers of the endoplasmic reticulum resident proteome: Secreted ER Calcium Modulated Protein (SERCaMP) assay (AID 1508630)
# Summary of the method: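 GLuc-SERCaMP-expressing SH-SY5Y cells, pretreated 16 h with compound, are challenged with thapsigargin to empty ER calcium stores; after 4 h, coelenterazine is added directly to the medium and luminescence is imaged.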
# Papain (Carica papaya) = Papain (Carica papaya) (UniProt P00784); experiment: Primary qHTS assay for inhibitors of the protease papain (AID 1645873);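 also: papain turnover of Z-FR-AMC read as the AMC fluorescence gain over 10 min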
# [24] = molecular target: Catechol O-methyltransferase (Homo sapiens) (UniProt P21964); experiment: Confirmatory Screen for Target Class Profiling of Small Molecule Inhibitors of Methyltransferases (AID 1745852; calls by dose curve); settings: MTase-Glo luminescence, SAH detection, recombinant enzyme; measured here: COMT max response; stronger effect = lower value
# [25] = molecular target: Guanidinoacetate N-methyltransferase (Homo sapiens) (UniProt Q14353); experiment: as above; settings: activity change, negative = inhibition: at 57.3 µM (top of the series) unless noted
# [26] = molecular target: Nicotinamide N-methyltransferase (Homo sapiens) (UniProt P40261); experiment: as above; settings: MTase-Glo luminescence, SAH detection, recombinant enzyme; measured here: NNMT max response; stronger effect = lower value
# [27] = molecular target: Phenylethanolamine N-methyltransferase (Homo sapiens) (UniProt P11086); experiment: as above; settings: MTase-Glo luminescence, SAH detection, recombinant enzyme; measured here: PNMT max response; stronger effect = lower value
# [28] = molecular target: Metallo-beta-lactamase type 2 (Klebsiella pneumoniae) (UniProt C7C422); experiment: qHTS to identify inhibitors of the New Delhi Metallo-beta-lactamase (NDM): assay validation screen against the NCATS LOPAC Collection (AID 1794843);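 also: nitrocefin turnover by NDM-1 measured as 485 nm absorbance at plateau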
# Summary of the method: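 NDM-1 at 2 nM final in 50 mM HEPES pH 7.0 with 1 uM ZnSO4 and 0.01% Tween20 was preincubated with library compounds in DMSO. Nitrocefin (50 uM stock) was then added, and absorbance at 485 nm was read at the kinetic plateau.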
# [29] = molecular target: Glutathione peroxidase 1 (Homo sapiens) (UniProt P07203); experiment: Primary qHTS Assay for Inhibitors of Recombinant Selenoprotein Glutathione Peroxidase 1 (GPX1) (AID 1845191); also: nearly all actives have a fitted effect of over 65% in size
# Summary of the method: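 10 nM GPX1 + cpd, 30 min RT; start w/ 1 mM GSH, 0.5 mM cumene hydroperoxide, 0.5 mM NADPH, 100 nM GR, 0.01% BSA; buffer 50 mM Tris-HCl pH 7.5, 2 mM EDTA, 150 mM NaCl; Fl 340/450, 0 & 15 min.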
# [30] = molecular target: Phospholipid hydroperoxide glutathione peroxidase GPX4 (Homo sapiens) (UniProt P36969); experiment: Primary qHTS Assay for Inhibitors of Recombinant Selenoprotein Glutathione Peroxidase 4 (GPX4) (AID 1845192); settings: outcome: dose series up to 50 µM unless noted; also: nearly all actives have a fitted effect of over 65% in size
# Summary of the method: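 NADPH consumption, followed by fluorescence at 340/450 nm between 0 and 15 min, reports GPX4 activity via coupled glutathione reductase (100 nM). Enzyme 200 nM was pre-exposed to compound 30 min; 0.5 mM cumene hydroperoxide and 1 mM GSH served as substrates.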
# T1 sequence (P35557 whole entry, looked up): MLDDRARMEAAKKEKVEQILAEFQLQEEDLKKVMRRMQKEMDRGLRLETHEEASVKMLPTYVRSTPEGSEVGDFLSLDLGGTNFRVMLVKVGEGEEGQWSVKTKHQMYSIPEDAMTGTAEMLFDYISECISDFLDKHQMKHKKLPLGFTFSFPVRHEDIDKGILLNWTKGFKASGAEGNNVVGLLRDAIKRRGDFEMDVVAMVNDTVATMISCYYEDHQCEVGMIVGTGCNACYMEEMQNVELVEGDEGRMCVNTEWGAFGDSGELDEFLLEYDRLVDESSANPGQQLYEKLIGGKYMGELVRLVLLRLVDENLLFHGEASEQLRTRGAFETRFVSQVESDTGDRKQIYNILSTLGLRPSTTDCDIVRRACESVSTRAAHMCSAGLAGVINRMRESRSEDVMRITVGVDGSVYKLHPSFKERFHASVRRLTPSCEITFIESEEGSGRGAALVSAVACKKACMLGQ
# T1 sequence (Q14397 whole entry, looked up): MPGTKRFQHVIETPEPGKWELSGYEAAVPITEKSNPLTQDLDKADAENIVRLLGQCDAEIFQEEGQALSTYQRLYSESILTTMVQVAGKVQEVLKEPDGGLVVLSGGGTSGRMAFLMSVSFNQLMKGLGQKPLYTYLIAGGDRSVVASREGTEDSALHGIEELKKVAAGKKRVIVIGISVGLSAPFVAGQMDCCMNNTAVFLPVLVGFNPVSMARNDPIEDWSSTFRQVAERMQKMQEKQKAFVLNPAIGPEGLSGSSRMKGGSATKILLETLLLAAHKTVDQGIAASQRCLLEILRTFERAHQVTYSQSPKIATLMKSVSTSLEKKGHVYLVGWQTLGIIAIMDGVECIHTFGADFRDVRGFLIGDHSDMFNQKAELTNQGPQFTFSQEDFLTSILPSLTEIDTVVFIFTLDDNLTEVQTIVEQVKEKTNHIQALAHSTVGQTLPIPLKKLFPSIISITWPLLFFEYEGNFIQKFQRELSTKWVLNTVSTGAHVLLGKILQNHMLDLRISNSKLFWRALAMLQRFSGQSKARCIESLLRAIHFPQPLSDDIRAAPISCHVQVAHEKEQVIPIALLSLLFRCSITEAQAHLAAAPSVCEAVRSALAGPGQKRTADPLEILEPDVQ
# T2 sequence (P78324 whole entry, looked up): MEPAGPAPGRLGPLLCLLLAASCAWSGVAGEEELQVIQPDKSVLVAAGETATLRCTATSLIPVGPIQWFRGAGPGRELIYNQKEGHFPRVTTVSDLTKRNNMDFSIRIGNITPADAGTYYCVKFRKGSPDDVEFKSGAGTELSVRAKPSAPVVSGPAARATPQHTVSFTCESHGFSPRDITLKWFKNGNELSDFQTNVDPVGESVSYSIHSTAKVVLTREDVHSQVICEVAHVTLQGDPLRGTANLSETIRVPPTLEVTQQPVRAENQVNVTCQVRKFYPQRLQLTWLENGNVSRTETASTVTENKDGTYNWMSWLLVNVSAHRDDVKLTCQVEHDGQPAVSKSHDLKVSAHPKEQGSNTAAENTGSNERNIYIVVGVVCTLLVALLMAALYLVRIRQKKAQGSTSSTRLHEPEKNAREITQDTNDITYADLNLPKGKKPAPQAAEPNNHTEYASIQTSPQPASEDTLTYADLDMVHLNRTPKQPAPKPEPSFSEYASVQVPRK
# T2 sequence (Q08722 whole entry, looked up): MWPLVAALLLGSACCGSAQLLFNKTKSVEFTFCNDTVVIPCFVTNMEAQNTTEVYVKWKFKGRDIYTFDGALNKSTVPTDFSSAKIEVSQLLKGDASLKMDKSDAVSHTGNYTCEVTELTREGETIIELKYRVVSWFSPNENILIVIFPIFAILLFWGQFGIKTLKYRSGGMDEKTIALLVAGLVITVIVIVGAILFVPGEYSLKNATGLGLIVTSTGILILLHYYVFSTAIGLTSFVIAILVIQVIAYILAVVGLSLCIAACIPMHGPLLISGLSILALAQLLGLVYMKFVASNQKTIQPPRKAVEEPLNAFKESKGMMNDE
# Chain of Parathyroid hormone/parathyroid hormone-related peptide receptor (Homo sapiens) (Q03431 whole entry, looked up): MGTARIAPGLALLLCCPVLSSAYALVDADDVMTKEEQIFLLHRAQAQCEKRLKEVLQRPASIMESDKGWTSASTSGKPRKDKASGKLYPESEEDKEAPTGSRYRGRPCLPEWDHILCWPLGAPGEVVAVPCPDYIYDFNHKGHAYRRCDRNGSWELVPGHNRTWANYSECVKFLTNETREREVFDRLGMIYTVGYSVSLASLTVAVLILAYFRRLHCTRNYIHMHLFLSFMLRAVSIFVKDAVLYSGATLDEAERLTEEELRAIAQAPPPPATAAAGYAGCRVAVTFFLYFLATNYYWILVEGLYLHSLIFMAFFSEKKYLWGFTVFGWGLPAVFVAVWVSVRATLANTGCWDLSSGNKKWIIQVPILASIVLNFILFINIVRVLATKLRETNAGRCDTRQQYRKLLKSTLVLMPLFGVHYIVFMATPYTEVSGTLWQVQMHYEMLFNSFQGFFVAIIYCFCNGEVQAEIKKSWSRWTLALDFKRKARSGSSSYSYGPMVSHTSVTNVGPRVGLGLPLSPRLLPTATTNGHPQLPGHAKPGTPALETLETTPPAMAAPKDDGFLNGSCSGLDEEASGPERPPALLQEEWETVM
# Chain of Nicotinamide N-methyltransferase (Homo sapiens) (P40261 whole entry, looked up): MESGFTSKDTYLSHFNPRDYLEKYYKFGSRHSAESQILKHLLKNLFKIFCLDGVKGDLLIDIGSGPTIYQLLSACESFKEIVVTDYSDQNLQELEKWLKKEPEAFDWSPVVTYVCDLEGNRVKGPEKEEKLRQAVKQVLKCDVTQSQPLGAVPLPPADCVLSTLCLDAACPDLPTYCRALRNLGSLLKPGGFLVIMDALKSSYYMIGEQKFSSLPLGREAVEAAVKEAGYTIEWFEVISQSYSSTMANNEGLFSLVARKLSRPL
# Chain of Phenylethanolamine N-methyltransferase (Homo sapiens) (P11086 whole entry, looked up): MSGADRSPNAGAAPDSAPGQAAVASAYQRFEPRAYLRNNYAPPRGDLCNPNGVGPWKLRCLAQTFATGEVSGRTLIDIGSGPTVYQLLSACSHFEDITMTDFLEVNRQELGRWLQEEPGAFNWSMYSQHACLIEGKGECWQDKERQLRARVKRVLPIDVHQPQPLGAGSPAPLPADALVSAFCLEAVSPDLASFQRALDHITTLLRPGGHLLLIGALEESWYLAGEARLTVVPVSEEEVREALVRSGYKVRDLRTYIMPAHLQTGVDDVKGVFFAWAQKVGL
# Chain of Atrial natriuretic peptide receptor 2 (Homo sapiens) (P20594 whole entry, looked up): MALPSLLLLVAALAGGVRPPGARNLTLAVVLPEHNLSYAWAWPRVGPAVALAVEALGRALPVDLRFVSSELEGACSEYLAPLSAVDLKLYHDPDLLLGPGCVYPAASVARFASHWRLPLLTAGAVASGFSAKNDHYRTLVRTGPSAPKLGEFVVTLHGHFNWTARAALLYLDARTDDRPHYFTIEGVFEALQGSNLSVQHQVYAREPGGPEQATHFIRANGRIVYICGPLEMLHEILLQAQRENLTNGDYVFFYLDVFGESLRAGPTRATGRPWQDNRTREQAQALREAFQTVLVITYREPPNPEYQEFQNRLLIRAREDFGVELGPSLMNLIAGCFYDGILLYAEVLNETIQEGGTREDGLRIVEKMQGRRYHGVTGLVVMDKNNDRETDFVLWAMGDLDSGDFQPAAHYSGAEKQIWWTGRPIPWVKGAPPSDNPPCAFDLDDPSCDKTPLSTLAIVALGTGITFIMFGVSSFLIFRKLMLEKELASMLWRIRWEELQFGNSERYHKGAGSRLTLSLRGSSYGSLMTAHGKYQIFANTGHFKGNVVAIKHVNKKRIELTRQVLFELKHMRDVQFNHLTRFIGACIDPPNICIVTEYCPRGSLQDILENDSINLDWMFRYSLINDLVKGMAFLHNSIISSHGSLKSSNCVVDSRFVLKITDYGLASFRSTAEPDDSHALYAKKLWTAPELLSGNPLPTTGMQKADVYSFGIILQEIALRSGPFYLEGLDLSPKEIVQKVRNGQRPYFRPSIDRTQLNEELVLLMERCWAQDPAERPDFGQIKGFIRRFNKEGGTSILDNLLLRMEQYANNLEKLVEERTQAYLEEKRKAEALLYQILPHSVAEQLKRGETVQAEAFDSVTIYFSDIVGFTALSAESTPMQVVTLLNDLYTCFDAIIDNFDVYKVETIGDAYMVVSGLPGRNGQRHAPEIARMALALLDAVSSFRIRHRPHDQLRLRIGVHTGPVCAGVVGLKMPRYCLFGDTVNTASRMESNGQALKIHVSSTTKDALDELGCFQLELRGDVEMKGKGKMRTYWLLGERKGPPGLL
# Chain of Metallo-beta-lactamase type 2 (Klebsiella pneumoniae) (C7C422 whole entry, looked up): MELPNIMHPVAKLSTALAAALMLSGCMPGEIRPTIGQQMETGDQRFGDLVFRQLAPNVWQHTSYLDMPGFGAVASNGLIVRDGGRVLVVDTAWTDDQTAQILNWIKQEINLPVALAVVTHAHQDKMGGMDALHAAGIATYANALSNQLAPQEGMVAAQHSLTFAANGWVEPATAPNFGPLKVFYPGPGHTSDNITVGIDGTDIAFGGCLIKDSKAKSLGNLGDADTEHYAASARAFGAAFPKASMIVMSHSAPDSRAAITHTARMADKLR
# Chain of Catechol O-methyltransferase (Homo sapiens) (P21964 whole entry, looked up): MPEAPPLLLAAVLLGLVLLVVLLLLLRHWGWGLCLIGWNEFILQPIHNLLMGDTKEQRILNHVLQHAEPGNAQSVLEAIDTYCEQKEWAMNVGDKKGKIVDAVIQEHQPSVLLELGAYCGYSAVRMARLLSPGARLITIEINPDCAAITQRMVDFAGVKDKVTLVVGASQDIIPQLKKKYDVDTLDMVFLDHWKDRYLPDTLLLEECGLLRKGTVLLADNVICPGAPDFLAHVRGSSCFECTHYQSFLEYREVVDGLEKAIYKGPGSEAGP
# Chain of Single-stranded DNA cytosine deaminase (Homo sapiens) (Q9GZX7 whole entry, looked up): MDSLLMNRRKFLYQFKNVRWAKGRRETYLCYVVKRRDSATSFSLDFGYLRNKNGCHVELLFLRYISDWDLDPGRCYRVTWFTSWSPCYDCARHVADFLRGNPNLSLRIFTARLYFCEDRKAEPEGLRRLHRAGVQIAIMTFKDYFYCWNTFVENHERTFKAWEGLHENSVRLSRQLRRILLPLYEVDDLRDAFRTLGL
structure (smiles),measurement,setting,value
C[C@H](Cc1ccccc1)Nc1ncnc2c1ncn2[C@@H]1O[C@H](CO)[C@@H](O)[C@H]1O,Potency,[1],inactive
same,outcome,[2],inactive
same,outcome,[3],inactive
same,outcome,[4],inactive
same,max response,[5],-7.31% (inactive)
same,Potency,[6],inactive
same,Potency,[7],inactive
same,Potency,[8],inactive
same,outcome,[9],inactive
same,outcome,[10],inactive
same,outcome,[11],inactive
same,Potency,[12],inactive
same,outcome,[13],inactive
same,Potency,[14],inactive
same,Potency,[15],inactive
same,outcome,[16],inactive
same,Potency,[17],inactive
same,outcome,[18],inactive
same,outcome,[19],inactive
same,Potency,[20],inactive
same,outcome,[21],inactive
same,outcome,[22],inactive
same,Potency,[23],inactive
same,Potency,Papain (Carica papaya),inactive
same,activity,[24],-28.1%
same,"activity change, negative = inhibition",[25],-3.97%
same,activity,[26],4.48%
same,activity,[27],-12.3%
same,Potency,[28],inactive
same,Potency,[29],inactive
same,Potency,[30],inactive
